Screening results (PubChem)
VP16 counter: VP16 counterscreen qHTS for inhibitors of ROR gamma transcriptional activity | Potency, µM (series often up to 53.6 µM), without a hit: at the top dose activity, negative = inhibition, actives largely listed as inhibitors | Drosophila S2 Gal4-VP16 UAS-luciferase, luminescence, 20 h | AID 2546, 2010 | hit rate 3.5% among 310,000;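 also: Gal4-VP16 expression switched on by copper sulfate through the metallothionein promoter; % is scaled to controls: 0 for no effect and ±100 for the full control effect; nearly all actives have a fitted effect of over 50% in size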
Epigenetic reg: Quantitative High-Throughput Screen for Regulators of Epigenetic Control; murine LDR cells, GFP reporter derepression, 30 h; AID 1865, 2009; hit rate 0.2% among 280,000; Potency, µM (series often up to 53.9 µM), without a hit: at the highest dose GFP activation, actives largely listed as activators; also: % of control where 0% means no effect; nearly all actives have a fitted effect of over 60% in size
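Reporter derepression read as number of fluorescent GFP-positive objects, 20-120 um in size, counted by laser-scanning cytometer. Mouse LDR line with an epigenetically silenced CMV-GFP locus; compound incubation 30 h, 37 C.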
PINK1 expr mod: A Quantitative High throughput Screen to Identify Chemical Modulators of PINK1 Expression | PINK1 immunofluorescence, high-content cytometry, 24 h | Potency, µM (doses to about 76.6 µM), without a hit: at the top dose activation (PINK1 increase), actives largely listed as activators | hit rate 0.2% among 410,000 | AID 624263, 2012; active = well fitted activation curve with a large enough effect; inconclusive = small, poorly fitted or top-dose-only effect; cell line not stated here; also: % of control where 0% means no effect; nearly all actives have a fitted effect of over 65% in size
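Readout is PINK1 immunofluorescence, quantified alongside mitochondrial, cell and nuclear markers by laser-scanning microplate cytometry. Cells from a stable line were exposed to compound titrations (5 concentrations) for 24 hours, with CCCP controls.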
Sfp inh: qHTS Assay for Inhibitors of Bacillus subtilis Sfp phosphopantetheinyl transferase (PPTase). 4'-phosphopantetheinyl transferase ffp (Bacillus subtilis), Q9F4F7. Biochemical Sfp PPTase activity, qHTS. Potency, µM, for the others: largest response in the series, negative = inhibition, hits mostly inhibitors. hit rate 3.5% among 310,000;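 also: the enzyme is Sfp with the accession as filed and its product quenches rhodamine fluorescence; 0% = enzyme reaction without inhibitor and -100% = no enzyme wells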
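After 15 min at room temperature with compound, 15 nM Sfp received 5 uM rhodamine-CoA plus 12.5 uM BHQ-2-ybbR (50 mM Hepes pH 7.6, 10 mM MgCl2). Rate came from the fluorescence difference over 30 min, ex 525/em 598 nm.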
ClpP mod: qHTS Assay for Activators of ClpP | Potency, µM (top dose mostly 57.5 µM), for inactives: top-dose activity change, negative = active | purified B. subtilis ClpP, FRET peptide cleavage, 20 min | hit rate 1.9% among 340,000 | AID 651965, 2013 | ATP-dependent Clp protease proteolytic subunit (Bacillus subtilis (strain 168)), P80244; active = well fitted falling curve with a large enough effect; inconclusive = small, poorly fitted or top-dose-only effect; inactive = no such curve, though single readings can be large or run the other way; also: the source files actives as falling curves though it sought activators and does not explain the sign; nearly all actives have a fitted effect of over 65% in size
Target sequence (P80244 whole entry, looked up): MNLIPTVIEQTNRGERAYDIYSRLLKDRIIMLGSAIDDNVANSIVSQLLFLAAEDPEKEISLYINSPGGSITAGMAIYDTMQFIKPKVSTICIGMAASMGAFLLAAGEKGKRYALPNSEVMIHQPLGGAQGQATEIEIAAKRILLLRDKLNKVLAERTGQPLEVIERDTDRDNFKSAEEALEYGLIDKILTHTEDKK
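FRET quenching reversal measured ClpP activation: 10 microg/mL B. subtilis ClpP at pH 8 with the FRET-FV decapeptide, read at 430 nm after 320 nm excitation. The 20-min minus 0-min signal was scaled between DMSO/no-enzyme wells and ADEP (5.8 microM final).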
RORgamma inh: qHTS for inhibitors of ROR gamma transcriptional activity; Drosophila S2 Gal4-RORgamma UAS-luciferase reporter, 20 h; Potency, µM (titrated, usually from 53.6 µM), for the others: at the top dose activity change, negative = inhibition, hits mostly inhibitors; hit rate 5.4% among 310,000; Nuclear receptor ROR-gamma (Mus musculus), P51450; also: % is scaled to controls: 0 for no effect and ±100 for the full control effect; nearly all actives have a fitted effect of over 60% in size
Target sequence (P51450 whole entry, looked up, the tested form may be a part): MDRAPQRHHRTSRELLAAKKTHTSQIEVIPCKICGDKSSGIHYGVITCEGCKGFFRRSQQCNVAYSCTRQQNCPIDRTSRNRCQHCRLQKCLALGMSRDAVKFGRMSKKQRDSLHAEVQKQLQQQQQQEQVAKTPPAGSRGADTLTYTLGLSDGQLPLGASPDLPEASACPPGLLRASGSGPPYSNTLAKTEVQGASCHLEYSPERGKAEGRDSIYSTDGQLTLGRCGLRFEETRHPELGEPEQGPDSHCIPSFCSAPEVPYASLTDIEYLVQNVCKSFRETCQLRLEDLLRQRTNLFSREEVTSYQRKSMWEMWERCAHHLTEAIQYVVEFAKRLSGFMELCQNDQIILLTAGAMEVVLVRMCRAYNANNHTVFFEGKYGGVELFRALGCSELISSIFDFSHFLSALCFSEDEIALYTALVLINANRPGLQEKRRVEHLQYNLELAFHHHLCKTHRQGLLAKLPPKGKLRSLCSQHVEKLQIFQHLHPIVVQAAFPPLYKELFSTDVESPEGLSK
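Stable Schneider cell line, Gal4 DNA-binding domain fused to ROR gamma, UAS-luciferase. Cmpd 1 hr RT → CuSO4 700 uM final → 20 hr RT → luciferase reagent 10 min → luminescence.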
An asterisk follows results filed as active; ? = inconclusive; / = no result given; [ ] = dose if it differs, or a comment. Compounds with a hit are over-represented: about 8.1% of the library has one in this group of screens. Unless noted, calls follow the shape of the dose curve; as a rule, active = well fitted curve in the direction sought with a large enough effect; inconclusive = small, poorly fitted or top-dose-only effect, or another doubt; inactive = no such curve, though single readings can be large; an effect the other way counts as inactive or inconclusive. Potency is read from the fitted curve at half-maximal effect.

SMILES | VP16 counter | Epigenetic reg | PINK1 expr mod | Sfp inh | ClpP mod | RORgamma inh
COc1ccc(-c2cn3nc4c(nc3n2)CCCC4)cc1 | 1.3µM* | 1% | 10% | -25% | 1% | ?
CN(C)C(=O)CNc1n[nH]c(=S)[nH]c1=O | -2% | 0% | 0% | 20µM* | 0% | 20%
NC(=O)CC(NC(=O)c1ccccc1)c1ccc(N2CCC(Cc3ccccc3)CC2)c([N+](=O)[O-])c1 (stereo not drawn) | 11µM* | / | 1% | -13% | 1% | ?
Cc1cc(C)n2nc(SCC(=O)N(Cc3ccccc3)C3CCS(=O)(=O)C3)nc2n1 (stereo not drawn) | 10% | 0% | -3% | 11% | / | 19%
CC(C)CC(NC(=O)c1ccc(Cl)cc1)C(=O)OCc1cc([N+](=O)[O-])cc2c1OCOC2 (stereo not drawn) | -1% | 0% | 1% | 14% | 22µM* | 2%
CCN(CC)CCn1c(NC(=O)c2ccccc2O)nc2ccccc21 | 5µM* | / | 6% | -24% | -1% | 2.5µM*
CC(Oc1ccccc1)C(=O)N[C@@H]1C(=O)N2C(C(=O)OCC3CCCCC3)C(C)(C)S[C@H]12 (stereo partly drawn) | / | / | / | / | -2% | /
O=C(NNC(=O)c1cc2cc3ccccc3nc2s1)c1cccc(Cl)c1 | -9% | -1% | 17% | 7% | -10% | -8%
CSc1nnc(N2C(=O)C(O)=C(C(=O)c3ccco3)C2c2ccccc2F)s1 (stereo not drawn) | -1% | / | 7% | -17% | -12% | 2%
CCN(CC(=O)Nc1ccc2c(c1)OCO2)Cc1nc2ccccc2c(=O)[nH]1 | 7.1µM* | 0% | -1% | ? | -1% | 2.5µM*
COc1cc(=O)n2c(c1C(=O)NCc1ccc3c(c1)OCO3)CCN(C(=O)c1ccccc1F)CC2 | / | / | 1% | / | / | /
COCc1ccc(CN2CCc3c([nH]c4ccccc34)C2C(C)(C)C)o1 (stereo not drawn) | ? | 0% | 19% | -2% | -21% | 11µM*
COc1ccc2ccccc2c1/C=N/n1cnnc1 | 1% | / | 1% | 6% | -10% | -5%
O=C(CCCc1nc2ccccc2s1)N1CCN(c2ccccc2)CC1 | 4µM* | -1% | 1% | 45µM* | -2% | 0%
Cc1cccc(C(=O)N2CCN(c3ccccn3)CC2)c1 | -10% | 1% | 0%[38.3 µM] | 10% | -22% | 7%
COc1c(Cl)ccc(Cl)c1C(=O)NC(=S)N1CCOCC1 | 11µM* | -1% | 2% | 5% | / | 3.5µM*
Cc1ccc(-n2c(SCc3nc(-c4ccccc4C)no3)nnc2-c2ccncc2)cc1C | / | -2% | 0% | / | 0% | /
O=C(N/N=C\c1ccc(-c2ccccc2[N+](=O)[O-])o1)C1COc2ccccc2O1 (stereo not drawn) | ? | 3% | 0% | 2% | ? | ?
Cc1ccc(CNc2nc3ccccc3n2C)o1 | 9% | / | 0% | 14% | -7% | -32%
CCOc1cc(NC(=O)c2cccs2)c(OCC)cc1NC(=O)c1ccccn1 | -1% | 0% | 10% | 9% | / | -9%
CC1(C)CC(=O)C(C=Nc2ccc(C(=O)c3ccccc3)cc2N=CC2=C(O)CC(C)(C)CC2=O)=C(O)C1 | -9% | ? | 4% | -89% | / | 16µM*
COc1cc(-c2nc(-c3ccccc3)c(-c3ccc(Br)cc3)[nH]2)cc(OC)c1O | / | -2% | ? | / | 5% | /
COC(=O)CNC(=O)COC(=O)c1cc(Cl)cc(Cl)c1N | -1% | 0% | 1% | -4% | 2.8µM* | -6%
O=C(N/N=C/c1ccco1)C1CC1c1ccccc1 (stereo not drawn) | -14% | 0% | 0% | -2% | -1% | 12%
COc1ccc2nc(NC(=O)c3cccs3)sc2c1 | ? | -1% | 3% | 4% | / | 10µM*
SMILES | VP16 counter | Epigenetic reg | PINK1 expr mod | Sfp inh | ClpP mod | RORgamma inh
O=C(O)/C=C/c1nc(-c2ccccc2)n2ccccc12 | -10% | 2% | -1% | 11% | 32µM* | ?
CCCN(Cc1ccccc1)C(=S)NC(=O)c1ccccc1[N+](=O)[O-] | 1µM* | 5% | 0% | 18% | / | 0.35µM*
O=C(N/N=C/c1c(O)ccc2ccccc12)c1cccnc1 | 13µM* | / | 2% | 4% | / | 10µM*
CCOC(=O)/C(C)=C1\NC(C)(C)Cc2ccccc21 | -5% | ? | -2% | ? | -1% | -14%
Cc1cc2c(c(-c3cnccn3)c1)OC(CNC(=O)c1cc(Cl)ccc1F)C2 (stereo not drawn) | / | / | 1% | / | / | /
O=C1/C(=C/c2cccnc2)CCc2c1[nH]c1ccccc21 | -6% | -1% | 0% | 0% | / | 12%
CN(Cc1ccco1)c1nc(-c2cccc(C#N)c2)nc2ccccc12 | 0% | 0% | 1% | -27% | / | 10%
Fc1ccccc1CNC(=S)NCc1ccc(Cl)cc1 | ? | / | 6% | 5% | 0% | 7.9µM*
COc1ccc(OC)c(CCNC(=O)c2nc(-c3ccc(Cl)cc3)n3c2CCCCC3)c1 | / | -1% | 1% | / | -8% | /
COc1ccc(C)cc1NC(=O)CSc1nc(=O)n(Cc2ccncc2)c2c1CCC2 | / | -2% | 0% | / | -4% | /
O=C(NCCSc1ccccn1)c1ccc(Cl)cc1 | ? | 1% | 6% | 14% | / | ?
COC(=O)C1=CN(C2CC2)C=C(C(=O)OC)C1c1ccccc1OC | 7% | -5% | -1% | -3% | 32µM* | 0%[10 µM]
CC(C)c1ccc(O)c(NC(=S)NC(=O)c2cccnc2)c1 | 1.4µM* | 0% | 9% | 1% | / | 0.71µM*
Nc1nc(SCC(=O)Nc2ccc(Oc3ccccc3)cc2)n[nH]1 | 18µM* | -2% | 0% | -16% | -1% | ?
Cc1onc(-c2c(Cl)cccc2Cl)c1C(=O)Nc1nccs1 | ? | / | 0% | -5% | / | 10µM*
COc1ccc(-c2nnc(NC(=O)c3cc(Cl)ccc3Cl)o2)cc1 | 1.4µM* | -2% | 1% | 8% | -3% | 1.1µM*
C/C(=N\NC(=O)COc1ccccc1-c1ccccc1)c1cccnc1 | 5% | 4% | 2% | 4% | / | 20%
Cc1oc2ncn(CC(C)C)c(=O)c2c1C(=O)N1CCN(c2ccc(F)cc2)CC1 | / | 0% | 0% | / | 1% | /
O=C(N/N=C/c1ccccc1C(=O)O)c1ccc(COc2cccc3cccnc23)cc1 | 14% | 2% | -1% | 5% | / | 3%
CCCCNC(=S)NNC(=O)c1csc(C)c1C | 14µM* | -1% | 2% | 33% | -2% | ?
c1ccc(-c2oc3ncnc(NCCN4CCOCC4)c3c2-c2ccccc2)cc1 | -4% | 1% | -5%[38.3 µM] | -3% | 16µM* | -9%
Cc1cccc2cc(CN(C(=O)c3ccc(C(F)(F)F)cc3)C3CC3)c(N3CCC(O)CC3)nc12 | / | / | 0% | / | / | /
COc1ccc(Cl)cc1NC(=O)Cn1cc2c(n1)CCC(C)C2 (stereo not drawn) | / | 10% | 5% | / | -2% | /
O=C(NCc1cccs1)c1nn(-c2ccccc2)nc1CO | / | -1% | -1% | / | 3% | /
